Data published in PubChem BioAssay AID624136 (Broad Institute, 2012).
About 75 (0.4%) of roughly 17,000 compounds were called active. This is one part of a sample in which actives are shown more often than they occur.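 How the source made its calls: active means compounds whose four printed spots each glow above background more than chance allows, each with a p-value under 7%; inactive means the rest.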

System: mutant tumor protein p53 (GST-tagged), Homo sapiens
Test: small molecules binding GST-tagged mutant p53 – biochemical, small molecule microarray, anti-GST fluorescence, primary screen (AID 624136)

**Q.** How did the outcome turn out when `Cc1ccccc1-c1nnc(SCC(=O)Nc2ccc(S(N)(=O)=O)cc2)n1C` was run?
**A.** inactive

**Q.** With `CC(C)(C)c1cn2c3ccccc3nc2n1CCN1CCOCC1` as the compound, how does the outcome read?
**A.** inactive

**Q.** With `CNC[C@H]1Oc2ccc(NS(=O)(=O)c3ccccc3)cc2CC(=O)N([C@H](C)CO)C[C@@H]1C` as the compound, how does the outcome read?
**A.** inactive

**Q.** Which outcome does the source give for `CC(C)NC(=O)Nc1ccc2c(c1)C(=O)N([C@@H](C)CO)C[C@@H](C)[C@H](CN(C)C)OCCCC[C@H](C)O2` here?
**A.** inactive

**Q.** Which outcome does the source give for `NC(CC(=O)Nc1ccc(Cl)cc1)C(=O)O` (stereo unspecified) here?
**A.** inactive

**Q.** How did the outcome turn out when `C[C@@H]1CN([C@@H](C)CO)C(=O)c2cccc(NC(=O)c3ccncc3)c2O[C@@H]1CN(C)CC1CC1` was run?
**A.** inactive

**Q.** Which outcome does the source give for `C[C@@H]1CN([C@@H](C)CO)C(=O)c2cccc(NS(=O)(=O)c3cn(C)cn3)c2O[C@@H]1CN(C)Cc1ccc(Cl)c(Cl)c1` here?
**A.** inactive

**Q.** How did the outcome turn out when `COc1ccc(CN(C)C[C@H]2Oc3c(NC(=O)C4CCCCC4)cccc3C(=O)N([C@@H](C)CO)C[C@H]2C)cc1` was run?
**A.** inactive

**Q.** For `CC(=O)Nc1ccc(NC(=O)CN(c2ccc(I)cc2)S(C)(=O)=O)cc1`, which outcome is on record?
**A.** inactive

**Q.** For `CN(CCc1ccccn1)S(=O)(=O)c1ccc2c3c(cccc13)C(=O)N2`, which outcome is on record?
**A.** inactive

**Q.** `CNC[C@@H]1OCCCC[C@@H](C)Oc2ccc(NS(C)(=O)=O)cc2C(=O)N([C@H](C)CO)C[C@@H]1C` was tested. Which outcome did it give?
**A.** inactive

**Q.** How did the outcome turn out when `CCN1CCOC(CC(=O)Nc2ccc3c(c2)OCCO3)C1=O` (stereo unspecified) was run?
**A.** inactive

**Q.** `C[C@@H]1CN([C@H](C)CO)C(=O)c2cc(NC(=O)Cn3cnnn3)ccc2O[C@@H]1CN(C)CC1CC1` was tested. Which outcome did it give?
**A.** inactive

**Q.** With `C[C@@H]1CN([C@@H](C)CO)C(=O)c2cc(NS(=O)(=O)c3ccccc3)ccc2O[C@@H](C)CCCCO[C@@H]1CN(C)S(=O)(=O)c1cccs1` as the compound, how does the outcome read?
**A.** inactive

**Q.** `O=C(Cn1cnc([N+](=O)[O-])n1)Nc1c(Cl)cccc1Cl` was tested. Which outcome did it give?
**A.** inactive

**Q.** With `COc1ccc(CN(C)C[C@H]2Oc3c(NS(=O)(=O)c4ccc(Cl)cc4)cccc3C(=O)N([C@H](C)CO)C[C@H]2C)cc1` as the compound, how does the outcome read?
**A.** inactive

**Q.** With `Cn1c(COc2ccccc2)nnc1SCc1nc2ccccc2c(=O)[nH]1` as the compound, how does the outcome read?
**A.** inactive

**Q.** How did the outcome turn out when `Cc1noc(C)c1NC(=O)N(C)C[C@H]1Oc2c(NC(=O)c3nc4ccccc4s3)cccc2C(=O)N([C@@H](C)CO)C[C@@H]1C` was run?
**A.** inactive

**Q.** For `COc1ccc(CN(C)C[C@H]2Oc3c(NC(=O)NC4CCCCC4)cccc3C(=O)N([C@@H](C)CO)C[C@@H]2C)cc1`, which outcome is on record?
**A.** inactive

**Q.** For `Cc1noc(C)c1NC(=O)N(C)C[C@@H]1OCCCC[C@@H](C)Oc2ccc(NC(=O)C3CCCCC3)cc2C(=O)N([C@H](C)CO)C[C@@H]1C`, which outcome is on record?
**A.** inactive

**Q.** `CC1(C)C[C@H](O)C[C@@]2(C)[C@H]1[C@H](O)C=C1COC(=O)[C@@]12O` was tested. Which outcome did it give?
**A.** inactive
